Source: PubChem BioAssay AID1233 (SRMLSC, 2008)
Potency and affinity values are given separately.

molecular target: HMG-CoA reductase [Enterococcus faecalis] (UniProt Q9FD70); assay: class II HMG-CoA reductase inhibition potency – biochemical, Enterococcus faecalis, confirmation (AID 1233);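 note: 0% = full reaction carrier wells and 100% = background wells lacking mevalonate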; details: purified E. faecalis HMGR, NADPH absorbance 340 nm kinetics; series mostly up to 100 µM; inhibition: at the top concentration

inhibition, inactive:
COc1cc2c(cc1OC)CN(C(C)C(=O)N1CCc3ccccc31)CC2 (stereo not drawn) -8.07%
Cc1ccc(S(=O)(=O)N2CCN(C(=O)CSc3nnc(-c4ccco4)o3)CC2)cc1 -0.58%
O=C1c2ccccc2C(=O)C1c1ccc2ccccc2n1 -0.79%
CCOc1ccc(/C(O)=C2/C(=O)C(=O)N(CC3CCCO3)C2c2ccco2)cc1 (stereo not drawn) -5.36%
COc1ccc(Cc2noc(-c3ccccc3)n2)cc1OC -9.92%
Cc1cc(NC(=O)c2c(F)cccc2Cl)no1 -2.21%
O=C(NCCOc1ccccc1Cl)C(=O)c1c[nH]c2ccccc12 0.25%
CC1(C)CNC(=O)c2sc(NC(=O)c3ccccc3)nc2C1 -0.14%
COc1cc(-c2nnc(SC/C=C/c3ccccc3)n2N)cc(OC)c1OC -0.99%
CCOCC(=O)OCC(=O)Nc1cc(OC)c([N+](=O)[O-])cc1C -10.1%
Cc1cc(C=O)c2c(c1)C=CC1(Oc3ccccc3C(=O)N1C)O2 (stereo not drawn) -7.06%
CN(CCC#N)C(=O)COC(=O)c1ccc(Cl)c(S(=O)(=O)N(C)c2ccccc2)c1 2.03%
O=C(NCC(=O)N(Cc1cccs1)C(C(=O)NC1CCCC1)c1ccncc1)c1ccco1 (stereo not drawn) -4.43%
CCOC(=O)/C(C#N)=C/c1ccc(SC)cc1 -12.1%
CCOC(=O)Cc1nn(Cc2ccccc2)c(=O)c2ccccc12 0.6%
O=C(Nc1ccc2c(c1)OCO2)c1noc2c1CCCCC2 -1.8%
CCN(CC)S(=O)(=O)c1ccc(C(=O)Nc2c3c(nn2C(C)(C)C)CS(=O)(=O)C3)cc1 -0.5%
COc1ccc(Cl)cc1NC(=O)CN(c1ccccc1)S(=O)(=O)N(C)C -8.3%
COC(=O)C1=C(C)NC(C)=C(C(=O)OC)C1C1CC=CCC1 (stereo not drawn) -1.61%
CC(=O)c1cccc(NC(=O)Nc2csc3c2CCCC3)c1 -3.82%
O=C(Nc1ccc(S(=O)(=O)Nc2ccccc2)cc1)C1COc2ccccc2O1 (stereo not drawn) -3.81%
COc1ccccc1CNC(=O)C1CCCN(S(=O)(=O)c2c(C)[nH]c(=O)[nH]c2=O)C1 (stereo not drawn) -6.01%
O=c1oc2ccccc2c(O)c1C=Nc1cccnc1 -2.21%
O=C1OC(c2cccs2)=N/C1=C/c1ccc(-c2cccc(C(=O)O)c2)o1 -3.77%
COc1ccc(OC)c(-n2nnnc2SCC(=O)Nc2ccccc2N2CCOCC2)c1 -5.58%
S=C(NCc1ccccc1)N1CCN(c2cccc(Cl)c2)CC1 -0.43%
CC(=O)C1=C(O)C(=O)N(C)C1c1ccccc1F (stereo not drawn) -5.44%
O=C(c1cc([N+](=O)[O-])ccc1N1CCCCC1)N1CCc2ccccc21 2.36%
COc1ccc(/C=C(/C#N)S(=O)(=O)c2ccc(C)cc2)cc1 -60.1%
O=C(COC(=O)Cc1c(Cl)cccc1Cl)NCCC1=CCCCC1 -4.75%
O=C(CSc1nc(-c2ccccc2)cs1)N1CCc2ccccc21 -6.01%
CCc1cccc2c(C#N)cn(CCOc3ccccc3OC)c12 -1.17%
O=C(c1cccs1)N(c1ccc(F)cc1)C1C=CS(=O)(=O)C1 (stereo not drawn) -5.9%
CCCCCCNC(=O)C(=O)NCCc1ccc(Cl)cc1 -5.67%
Cn1nccc1C(=O)N1CCc2ccccc21 -1.21%
COCCNC(=O)C1c2cc(OC)c(OC)cc2C(=O)N(C)C1c1cccnc1 (stereo not drawn) -0.13%
O=C(Cc1ccccc1)Nc1ccccc1CO -3.78%
CC1CN(C(=O)c2ccncc2)CC(C)O1 (stereo not drawn) 1.13%
